# Many of the other results were omitted from the sample, so hits are more common in it than they were.
# ALOX12 inh = Primary qHTS assay for inhibitors of human arachidonate 12S-lipoxygenase (ALOX12): Round 2; Polyunsaturated fatty acid lipoxygenase ALOX12 (Homo sapiens), P18054; purified 12hLO, xylenol orange hydroperoxide absorbance; Potency, µM (titrated, usually from 108 µM), for inactives: at the top dose activity change, negative = inhibition, most hits filed as inhibitors; 580,000 compounds, 1.1% hits; also: % is scaled to controls: 0 for no effect and ±100 for the full control effect
#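 Hydroperoxide product was detected by ferrous iron/xylenol orange as the 573 to 405 nm absorbance ratio. Arachidonic acid at 40 uM (final) was turned over for 30 min at room temperature by 150 nM human 12hLO, pH 7.0 Hepes buffer, after 15 min compound preincubation.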
# Glioma ERSR ind = qHTS for Inducers of the Endoplasmic Reticulum Stress Response (ERSR) in Human Glioma: qHTS; U87-MG GRP78 promoter luciferase reporter, 16 h; Potency, µM, for the others: at the top dose activation, actives largely listed as activators; 420,000 compounds, 0.02% hits; also: series mostly up to about 76 µM; % of control where 0% means no effect; nearly all actives have a fitted effect of over 35% in size
#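 Stably transfected U87-MG glioma cells carrying a GRP78-based luciferase sensor; 16 h compound incubation. Luminescence end-point read 10 min after Bright-Glo addition at room temperature.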
# Sfp inh = qHTS Assay for Inhibitors of Bacillus subtilis Sfp phosphopantetheinyl transferase (PPTase). AID 1490, 2009. 310,000 compounds, 3.5% hits. Biochemical Sfp PPTase activity, qHTS. Potency, µM, inactives show largest response in the series, negative = inhibition, hits mostly inhibitors;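 also: the enzyme is Sfp with the accession as filed and its product quenches rhodamine fluorescence; 0% = enzyme reaction without inhibitor and -100% = no enzyme wells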
#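 Fluorescence-quenching assay: 15 nM Sfp-PPTase preincubated 15 min at room temperature with compound, then 5 uM rhodamine-CoA and 12.5 uM BHQ-2-labelled YbbR peptide added. Fluorescence (ex 525/em 598 nm) read at start and after 30 min; difference gives rate.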
# VDR inhibitor = Inhibitors of the vitamin D receptor (VDR): qHTS; Vitamin D3 receptor (Homo sapiens), P11473; VDR-SRC2-3 peptide fluorescence polarization, 2 h; Potency, µM, for inactives: max response, negative = inhibition, actives largely listed as inhibitors; 400,000 compounds, 0.93% hits; AID 504847, 2011; also: % is scaled to controls: 0 for no effect and ±100 for the full control effect
#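 Fluorescence polarization assay of small-molecule disruption of VDR binding to coregulator peptide SRC2-3. Compounds and controls pin-transferred, then read after 2 h incubation at ambient room temperature.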
# G9a block = qHTS Assay for Inhibitors of Histone Lysine Methyltransferase G9a. Potency, µM (series often up to 102 µM), for the others: at the highest dose activity, negative = inhibition, actives largely listed as inhibitors. G9a H3K9 monomethylation, AlphaScreen, 2 h. 350,000 compounds, 8.8% hits. Histone-lysine N-methyltransferase EHMT2 (Homo sapiens), Q96KQ7; also: % is scaled to controls: 0 for no effect and ±100 for the full control effect; nearly all actives have a fitted effect of over 75% in size
# Target sequence (Q96KQ7 913-1193 limits assumed): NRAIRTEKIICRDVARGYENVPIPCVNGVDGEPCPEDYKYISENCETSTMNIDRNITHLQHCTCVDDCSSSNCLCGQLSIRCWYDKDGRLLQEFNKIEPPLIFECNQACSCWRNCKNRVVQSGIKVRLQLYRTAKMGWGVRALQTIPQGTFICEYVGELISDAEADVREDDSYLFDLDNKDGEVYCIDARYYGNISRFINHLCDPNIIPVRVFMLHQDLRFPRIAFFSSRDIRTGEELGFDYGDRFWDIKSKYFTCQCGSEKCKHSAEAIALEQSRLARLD
#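 Step 1: enzyme (final 20 nM) with compound, 15 min RT. Step 2: substrate peptide 500 nM and SAM 20 uM, 2 h RT. Step 3: anti-H3K9me1 antibody and AlphaScreen beads, 10 min, then plate read.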
# * marks the source's active call; other numbers are inactive results; ? = inconclusive; . = no result given; [ ] = remark or other dose. Calls follow the shape of the dose curve; as a rule, active = well fitted curve in the direction sought with a large enough effect; inconclusive = small, poorly fitted or top-dose-only effect, or another doubt; inactive = no such curve, though single readings can be large; an effect the other way counts as inactive or inconclusive. Potency is read from the fitted curve at half-maximal effect.
SMILES,ALOX12 inh,Glioma ERSR ind,Sfp inh,VDR inhibitor,G9a block
Cc1cccc(NC(=O)CNC(=O)CCc2c(C)nc3c4ccccc4nn3c2C)c1C,-13%,.,.,.,.
COc1cc(C(c2c(C)[nH][nH]c2=O)c2c(C)[nH][nH]c2=O)ccc1OS(=O)(=O)c1ccccc1,13%,1%,-1%,-25%,22µM*
CCCCNC(=O)c1onc(CSc2nc3ccccc3[nH]2)c1C(=O)NCCCC,-10%,-5%,14%,-4%,71µM*
COc1ccc(-c2cc3ccccc3n2CC(O)CN2CCCCC2)cc1 (centres undefined),?,-1%,-14%,-32%,14µM*
COc1cc(-n2c(-c3ccccc3)n[nH]c2=S)c(OC)cc1Cl,28µM*,2%,?,-7%,.
O=C1CCN(C(=O)[C@@H]2CCCN2S(=O)(=O)c2ccccc2)CCCCCCN1,48%,.,.,.,.
O=C(CCC(=O)c1cccs1)NCCC(=O)Nc1ccc(F)c(Cl)c1,50µM*,.,.,.,.
O=C(NCCN1CCOCC1)c1cc(-c2ccc(-c3ccccc3)cc2)nc2ccccc12,-70%,.,.,.,.
CCOC(=O)c1ccc(NC(=O)CN2CCCN(Cc3ccc(OC)cc3)S2(=O)=O)cc1,16%,.,.,.,.
CC(C)(C(=O)Nc1cccc(OCCS(C)(=O)=O)c1)c1ccccc1,-4%,.,.,.,.
CCOc1cccc(C(=O)NC(=S)Nc2ccccc2)c1,14µM*,3%,-27%,-10%,?
Cc1ccc(OCCN2CCC(CO)CC2)cc1,-21%,.,.,.,.
CC(C)(C)NC(=O)C(c1ccco1)N(C(=O)c1ccc(CN2CCOCC2)o1)c1ccccc1 (centres undefined),5%,-7%,12%,-15%,11µM*
O=C(Nc1cccc(-c2nnc3n2CCCC3)c1)C1CC1,1%,.,.,.,.
NS(=O)(=O)c1ccc(NC(=S)NC(=O)C2CCCCC2)cc1,?,2%,19%,14%,?
O=C(/C=C/c1ccc(F)cc1)c1cc(Br)ccc1O,-7%,6%,-3%,?,100%
Cc1cc(C)c(/C=C/C(=O)Nc2sccc2C#N)cc1C,47%,.,.,.,.
Cc1ccc(NC(=O)C(=O)NCCN2CCN(C(=O)c3ccc(C(C)(C)C)cc3)CC2)cc1,10%,.,.,.,.
CCCC(=O)NC(c1ccco1)c1cc([N+](=O)[O-])c2cccnc2c1O (centres undefined),-4%,-4%,14µM*,2%,28µM*
Cc1ccc(Cl)cc1Nc1nc(-c2sc(NC(=O)c3cccc(Cl)c3)nc2C)cs1,.,.,-1%,.,32µM*
CC(C)[C@H](NC(=O)NCc1ccc(Cl)cc1)C(=O)O,16%,-3%,24%,2%,15%[12.7 µM]
CCOc1cc(/C=C2\CCCC(C(=O)C(F)(F)F)=C2O)ccc1O,?,13%,-17%,-18%,20µM*
CCN1CCN(S(=O)(=O)c2ccc(Cl)c(C(=O)Nc3cc(Cl)ccc3N3CCOCC3)c2)CC1,184%,-5%,11%,6%,?
Cc1cccc(NC(=O)CSc2nnc3c4ccccc4n(C)c3n2)c1,0%,0%,.,-15%,2%[59 µM]
c1ccc(N2CCN(c3ccccc3)C2c2ccncc2)cc1,8%[57.4 µM],-3%,79µM*,23%,?
CCCC(=O)Nc1ccc(C(=O)NCCc2ccccc2)cc1,-17%,.,.,.,.
CCOc1ccccc1NC(=O)CCc1ccc(-c2ccc(C)cc2)o1,-1%,.,.,.,.
Cc1cc(C)nc(SCC(=O)Nc2ccc(N3CCOCC3)cc2)n1,?,4%,6%,-12%,11µM*
O=C(CSCc1cnn(-c2ccccc2)c1-n1cccc1)NCC1CCCO1 (centres undefined),14%,-5%,13%,27%,50µM*
Cc1cc(C)c(NC(=S)NC(CO)(CO)CO)c(C)c1,0%,-4%,-6%,-3%,10µM*

# Screening data (PubChem BioAssay)
